# USP1 inh – blocks the human USP1/UAF1 deubiquitinase complex; O94782; recombinant USP1/UAF1, Ub-Rhodamine cleavage fluorescence; Potency, µM (doses to about 57.1 µM), most hits filed as inhibitors; 390,000 tested, 0.23% active; AID 743255; note: nearly all actives have a fitted effect of over 60% in size
#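 USP1/UAF1 complex at 1 nM was preincubated with compound for 15 min at room temperature, then Ub-Rho substrate (150nM final) was added. Fluorescence (480/540 nm) was read kinetically, 6 reads every 60 seconds.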
# Tau FP inhib – tau fibrillization inhibition (FP). Potency, µM (top dose mostly 57.7 µM), usual class: inhibitors. K18 P301L tau heparin fibrillization, Alexa594 FP, 6 h. P10636. 280,000 tested, 0.39% active. AID 1468; note: nearly all actives have a fitted effect of over 55% in size
# Target sequence (P10636 561-689 P618L limits assumed): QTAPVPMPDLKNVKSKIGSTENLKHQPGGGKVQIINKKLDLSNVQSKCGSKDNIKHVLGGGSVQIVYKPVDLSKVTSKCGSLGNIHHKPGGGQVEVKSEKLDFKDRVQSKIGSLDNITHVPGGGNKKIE
#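 Human K18 P301L fragment (15 uM unlabeled plus 0.24 uM Alexa 594-labeled) in 100 mM sodium acetate pH 7 with compound, aggregation induced by 20 uM heparin for 6 hr at 37 C. ThT (30 uM) added for 1 hr, then Alexa 594 FP read.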
# FBPA coupling cs – counter-screen for Giardia aldolase inhibitors: coupling enzyme system | AID 2472 | coupling enzyme system counterscreen, AmpLite Red fluorescence | activity change, negative = inhibition, % at 58.2 µM, hits read low | 290,000 tested, 0.67% active; in the data active = activity change below about -30%
#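 Activity here indicates interference with the coupling reaction, not aldolase inhibition. Compounds at 57.5 uM final met coupling enzymes for 10 min at RT; substrate and AmpLite Red detection followed, with a 525/598 nm fluorescence read after 20 min.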
# Tau ThT inhib – tau fibrillization inhibition (ThT binding); P10636; recombinant tau K18 P301L, heparin-induced fibrillization, ThT fluorescence; Potency, µM (titrated, usually from 57.4 µM), actives largely listed as inhibitors; 270,000 tested, 2.1% active; AID 1460; note: nearly all actives have a fitted effect of over 55% in size
#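 Aggregation was driven by heparin (20 uM final) acting on recombinant tau […] bearing P301L in 100 mM sodium acetate pH 7; fibrils were detected with Thioflavin T.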
# Tau fluor cs – counter-screen for tau fibril formation inhibitors; tau K18 P301L Alexa594 fluorescence, heparin fibrillization; Potency, µM (top dose mostly 57.7 µM); 280,000 tested, 0.93% active; note: nearly all actives have a fitted effect of over 55% in size
#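 Human tau K18 P301L (15 uM unlabeled, 0.24 uM Alexa 594-labeled) in 100 mM sodium acetate pH 7 with 20 uM heparin, 6 hr at 37 C. ThT 30 uM added, 1 hr ambient; Alexa 594 FP and total fluorescence read at 555/632 nm.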
# A number is an active result; - = inactive; ? = inconclusive; . = not tested or not shown; ! = not active in a repeat; [ ] = remark or other dose. Sampled rows, rich in hits. Any-hit rate of the full collection: about 2.3%. Unless noted, calls come from the whole dose curve; as a rule, active = well fitted curve in the direction sought with a large enough effect; inconclusive = small, poorly fitted or top-dose-only effect, or another doubt; inactive = no such curve, though single readings can be large; an effect the other way counts as inactive or inconclusive.
SMILES,USP1 inh,Tau FP inhib,FBPA coupling cs,Tau ThT inhib,Tau fluor cs
O=C(O)c1ccc(N2C(=O)/C(=C/c3ccc(-c4ccc([N+](=O)[O-])cc4)o3)C=C2c2ccccc2)cc1,-,?,-,4.5µM,?
CCOc1cc(CNc2ccc3[nH]c(=O)[nH]c3c2)ccc1OCC(=O)NC(C)(C)C,-,?,-33,13µM,?
CCOC(=O)CCN1C(=O)[C@@H]2[C@H]3C(=CC[C@H]2C1=O)C(=O)[C@H]1O[C@H]1[C@H]3O,.,?,-,4µM,-[11.6 µM]
COc1ccc2c(c1)Cc1sc(NC(=O)c3cccc(C)c3)nc1-2,35µM,-,.,13µM,16µM[quencher]
Cc1ccc(C2=NN=C(NC(=O)CSc3nncn3C)SC2)cc1,-,?,-,22µM,-
O=C(N/N=C/c1ccc(OCc2ccccc2)cc1)c1ccncc1,-,-,-,?,-
COc1ccc(Cl)cc1NC(=O)CSc1nccn1-c1ccc(Cl)cc1,-,-,.,-,-
O=C(COC(=O)[C@H](Cc1c[nH]c2ccccc12)NC(=O)c1ccc(Cl)cc1)Nc1ccc2c(c1)OCO2,-,-,-,?,8.9µM[quencher]
Cc1cccc(-c2nc(SCC(=O)NCc3ccco3)c3c(=O)n(C)c(=O)n(C)c3n2)c1,-,-,.,-,-
Cc1oc2ncn(CC(C)C)c(=O)c2c1C(=O)N1CCN(c2cccc(C(F)(F)F)c2)CC1,?,-,.,-,-
Nc1cc(Cl)nc(N/N=C/c2ccccc2[N+](=O)[O-])n1,-,-,-,?,-
Cc1ccccc1C(=O)N1CCN(c2ccc([N+](=O)[O-])c(NCc3cccnc3)c2)CC1,-,-,-,?,-
CCOc1ccc(OCC)c(NC(=O)CCc2nc3cccnc3n2Cc2cccs2)c1,-,-,.,?,-
Cn1cc(C2=C(c3cn(CCCSC(=N)N)c4ccccc34)C(=O)NC2=O)c2ccccc21,.,?,-,3.2µM,13µM[quencher]
O=C(c1cccs1)N1CCCc2cc(NS(=O)(=O)c3cc(F)ccc3F)ccc21,-,-,.,-,-
CC(C)CC(=O)n1sc(NC(=O)c2ccccc2)nc1=O,-,?,-,22µM,-
COc1cc([N+](=O)[O-])ccc1-c1ccc(C(=O)Nc2ccc(NC(C)=O)cc2)o1,-,-,-,5.01µM,?
Cc1ccc(C(=O)O)cc1-c1ccc(/C=C2/NC(=O)N(c3ccccc3)C2=O)o1,-,-,-,28µM,-
CC(=O)N1CCN(c2ccc(C(N)=O)cc2[N+](=O)[O-])CC1,-,-,-,-,-
O=C(Nc1nnc(S(=O)(=O)N2CCCCC2)s1)c1ccc(F)cc1,-,-,.,4.5µM,?
CC(C)NC(=O)c1cc2c(Cl)nc3ccccc3c2s1,-,-,.,-,-
COc1ccc(NC(=O)c2ccc(-c3ccc([N+](=O)[O-])cc3)o2)cc1OC,-,-,-,5.01µM,11.2µM[quencher]
COc1ccc2c(c1)C(=NN)c1cc(OC)ccc1-2,-,-,.,10µM,?
CCn1c(=O)c2cc(C(=O)Nc3cccc(C(F)(F)F)c3)sc2c2ccccc21,?,?,.,-,-
NC(=O)c1cc[n+](CC2=C(C(=O)O)N3C(=O)[C@@H](NC(=O)[C@H](c4ccccc4)S(=O)(=O)[O-])[C@@H]3SC2)cc1,.,.,-,.,.
SMILES,USP1 inh,Tau FP inhib,FBPA coupling cs,Tau ThT inhib,Tau fluor cs
Cc1cc(C)nc(SC2=CS(=O)(=O)c3ccccc32)n1,-,-,-,?,-
COc1ccc(-n2ncc(C(=O)NCc3ccccc3)c2C2CCN(C(=O)OC(C)(C)C)CC2)cc1,?,-,.,-,-
CC[C@H](C)[C@H](NC(=O)[C@H](CCCNC(=N)N)NC(=O)[C@@H]1CCCN1C(=O)[C@H](Cc1ccccc1)NC(=O)[C@H](Cc1cnc[nH]1)NC(=O)[C@H](CCCNC(=N)N)NC(=O)[C@@H](NC(=O)[C@H](C)NC(=O)[C@H](CCC(=O)O)NC(=O)[C@H](CC(N)=O)NC(=O)[C@@H](N)CCCCN)C(C)C)C(=O)N[C@@H](Cc1c[nH]c2ccccc12)C(=O)N[C@@H](CC(C)C)C(=O)O,.,.,-,.,.
Cc1[nH]nc(-c2ccc(O)cc2O)c1Oc1ccccc1,?,-,-,-,14µM[quencher]
Cc1[nH]n(-c2ccccc2)c(=O)c1/C=N/N1CCOCC1,-,-,-,-,-
O=c1cc(O)c2sc(Nc3ccc(Cl)c(F)c3)nc2[nH]1,-,13µM,-,16µM,?
Cc1ccc(-c2nc(Nc3ccc(N4CCOCC4)cc3)c3ccccc3n2)cc1,?,?,-,16µM,4µM[quencher]
CCN1C=C(Cc2cccs2)C2=C(C1)C(c1cccs1)C(C#N)=C(N)O2 (stereo not drawn),?,-,-,22µM,-
CC(=O)Nc1ccc(S(=O)(=O)NC2=C(N3CCN(Cc4ccccc4)CC3)C(=O)c3ccccc3C2=O)cc1,?,-,-43.9,15.8µM,14.1µM[quencher]
O=[N+]([O-])c1ccc(NN=C(Oc2ccccc2)c2ccc([N+](=O)[O-])cc2)cc1,-,.,.,.,.
CC(=O)Nc1ccc(Nc2ccc3c4c(cc(=O)n3C)-c3ccccc3C(=O)c24)cc1,-,-,-,?,?
CCN(CC)C(=O)c1cc([N+](=O)[O-])cc2c1-c1ccc([N+](=O)[O-])cc1C2=C(C#N)C#N,?,?,-34,32µM,?
CCOC(=O)/C(=N\Nc1ccc(Cl)cc1)c1csc(Nc2ccccc2)n1,-,?,-,?,4.5µM[quencher]
CC1CCN(S(=O)(=O)c2ccc(NC(=O)Cn3nnc(-c4ccccc4F)n3)cc2)CC1,-,7.94µM,-,-,?
C#CCCCO/N=C1/C[C@@H](O)[C@@H](O)[C@@H]2[C@@H]3C(=O)N(C4CCCCC4)C(=O)[C@H]3CC[C@@H]12,.,-[11.6 µM],-,-[11.5 µM],-[11.6 µM]
CCOc1ccc(C(=O)Nc2ccc3nc(N(CC)CC)cc(C)c3c2)cc1,-,-,.,?,16µM[quencher]
COc1ccc(-c2[nH]c(-c3ccc(C)cc3)nc2SCC(=O)NCc2ccco2)cc1OC,-,-,-,?,?
CCCn1c2ccccc2c2cnn(CC(=O)NCC3CCN(Cc4ccccc4C)CC3)c(=O)c21,-,-,.,-,-
C=CCn1c(C)cc(-c2csc(NC)n2)c1C,-,-,-,-,-
O=C(COc1ccc(Cl)cc1)Nc1ccc(-c2nc3ccccc3s2)c(O)c1,-,-,.,?,-
COc1nc(/C=C/N(C)C)c([N+](=O)[O-])c(OC)n1,-,-,-,8.9µM,?
O=C1OC(c2ccc(F)cc2)=C/C1=C\c1ccc([N+](=O)[O-])o1,.,?,-,16µM,?
CC(=O)c1c(C)[nH]c(C(=O)Nc2ccc(C)c(S(=O)(=O)Nc3ccc(C)cc3C)c2)c1C,-,?,-,-,22µM[quencher]
COC(=O)CCCC1=CC2=C(c3ccccc3)C(=O)C(C)(OC(=O)C3CCCC3)C(=O)C2=CN1CCN1CCOCC1 (stereo not drawn),?,-[11.6 µM],-34.8!,-[11.5 µM],-[11.6 µM]
Cc1ccc(C)n1Cc1ccc(C(=O)O)cc1,25µM,?,-,?,-
SMILES,USP1 inh,Tau FP inhib,FBPA coupling cs,Tau ThT inhib,Tau fluor cs
Cc1[nH]n(-c2ccccc2)c(=O)c1/C=N/Nc1nncc(-c2ccccc2)n1,-,-,-,14µM,?
Cc1nc(COC(=O)c2cc(O)c3ccccc3c2O)cs1,?,?,-,25µM,?
CCOc1ccc(OCC)c(Nc2ccc3cc(S(=O)(=O)N4CCCC4)ccc3n2)c1,-,?,.,-,?
Cc1[nH]n(-c2ccccc2)c(=O)c1/C=N/N1C(=O)c2cccc3cccc(c23)C1=O,-,-,-,22µM,?
CCN(C(=O)c1cc2cc(Br)cc(OC)c2oc1=O)c1ccccc1,-,-,.,?,-
Oc1cccc(/C=N/N(Cc2ccccc2)c2ccccc2)c1,-,?,-,?,13µM[quencher]

# Source: PubChem BioAssay
